# Results: the supplement of paper PMC9135407
# Where “and” joins values, the source holds several entries; their conditions need not be identical. Identical values can stand only once. Counter-ions that a name gives are not always drawn. Among all 5,800 compounds or so, about 620 (11%) showed activity. Only a selection was taken, and actives are over-represented in it overall. Unmarked numbers belong to inactive results.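 Rule for the calls: active = score above a cut-off or among the top three wells of a plate; in these data no inactive exceeds 0.85.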
# System: primary human hepatic stellate cells (donor 1)
# Test: scaled lipid accumulation score (0 = DMSO-like, 1 = nortriptyline-like); higher = stronger HSC inactivation (lipid re-accumulation), active = hit call of the paper
# Conditions: 48 h
# [1] = library stock concentration: 1 mM
# [2] = library stock concentration: 3.33 mM
# [3] = library stock concentration: 10 mM
# [4] = library stock concentration: 80 uM
# [5] = library stock concentration: 400 uM
# [6] = library stock concentration: 2 mM
# [7] = library stock concentration: 8.9 mM
compound,measurement,setting,value
CCCCCCC=CCCCCCCCCCCOC(C)=O [11-cis Vaccenyl Acetate],scaled lipid accumulation score,[1],≤ 0
Nc1nc(Nc2ccc(S(N)(=O)=O)cc2)nn1C(=S)Nc1c(F)cccc1F [Cdk1/2 Inhibitor III],scaled lipid accumulation score,[2],0.782
CCCCC/C=C\C[C@@H](O)/C=C/C=C\C/C=C\CCCC(=O)O,scaled lipid accumulation score,library stock concentration: 100 uM,≤ -0.021
CCC(NC(C)C)C(O)c1ccc(O)c2[nH]c(=O)ccc12 (centres undefined) [Procaterol hydrochloride],scaled lipid accumulation score,library stock concentration: 6.1 mM,≤ 0
same,scaled lipid accumulation score,[3],≤ -0.006
CCc1cc2c(cc1CC)CC(NC[C@H](O)c1ccc(O)c3[nH]c(=O)ccc13)C2.O=C(O)C=CC(=O)O [Indacaterol Maleate],scaled lipid accumulation score,[3],1.15 (active)
CCc1cc2c(cc1CC)CC(NC[C@H](O)c1ccc(O)c3[nH]c(=O)ccc13)C2 [Indacaterol Maleate],scaled lipid accumulation score,[2],0.494
CCC(NC(C)C)C(O)c1ccc(O)c2[nH]c(=O)ccc12 (centres undefined) [Procaterol hcl],scaled lipid accumulation score,library stock concentration: 6.9 mM,≤ -0.006
O=C(O)c1cc2ccccc2[nH]1 [Indole-2-carboxylic acid],scaled lipid accumulation score,[3],≤ 0
Cc1nc2ccc(-n3ncc(C(=O)c4cc5ccccc5[nH]4)c3N)cc2[nH]1 [listing 1 of 2 here],scaled lipid accumulation score,[4],0.004
same,scaled lipid accumulation score,[5],≤ -0.001
same,scaled lipid accumulation score,[6],≤ 0
Cc1nc2ccc(-n3ncc(C(=O)c4cc5ccccc5[nH]4)c3N)cc2[nH]1 [listing 2 of 2 here],scaled lipid accumulation score,[3],0.907 (active)
CC(C)c1cc(C(C)C)c(CC(=O)NS(=O)(=O)Oc2c(C(C)C)cccc2C(C)C)c(C(C)C)c1 [Avasimibe],scaled lipid accumulation score,[2],≤ 0
same,scaled lipid accumulation score,[3],≤ 0
COc1cccc(NC(=O)/C=C/c2ccc(Cl)cc2)c1 [listing 1 of 2 here],scaled lipid accumulation score,[3],0.153
COc1cc(/C=C/c2ccc(Cl)cc2)cc(OC)c1,scaled lipid accumulation score,[1],≤ 0
COc1cccc(NC(=O)/C=C/c2ccc(Cl)cc2)c1 [listing 2 of 2 here],scaled lipid accumulation score,[3],1.2 (active)
CCCCC/C=C\CCCCCCCCCCCCC(=O)O [14(Z)-Eicosenoic Acid],scaled lipid accumulation score,[1],≤ 0
CN1CCN(C(=O)c2nc3ccc(Cl)cc3[nH]2)CC1,scaled lipid accumulation score,[3],0.076
CN1CCN(c2ccc3nc(-c4c(N)c5c(F)cccc5[nH]c4=O)[nH]c3c2)CC1 [listing 1 of 2 here],scaled lipid accumulation score,[5],0.945 (active)
same,scaled lipid accumulation score,[6],1.11 (active)
same,scaled lipid accumulation score,[3],1.08 (active)
CC(O)C(=O)O.CC(O)C(=O)O.CN1CCN(c2ccc3nc(-c4c(N)c5c(F)cccc5[nH]c4=O)[nH]c3c2)CC1 [Dovitinib (TKI-258) Dilactic Acid],scaled lipid accumulation score,[2],1.27 (active)
CN1CCN(c2ccc3nc(-c4c(N)c5c(F)cccc5[nH]c4=O)[nH]c3c2)CC1 [Dovitinib (TKI-258) Dilactic Acid],scaled lipid accumulation score,[3],0.445
CCOc1ccc(-c2nc3ccc(-c4nc5ccc(N6CCN(C)CC6)cc5[nH]4)cc3[nH]2)cc1,scaled lipid accumulation score,[7],0.339
"CN1CCN(c2ccc3nc(-c4c(N)c5c(F)cccc5[nH]c4=O)[nH]c3c2)CC1 [Dovitinib (TKI-258, CHIR-258)]",scaled lipid accumulation score,[2],1.25 (active)
same,scaled lipid accumulation score,[3],1.13 (active)
CN1CCN(c2ccc3nc(-c4c(N)c5c(F)cccc5[nH]c4=O)[nH]c3c2)CC1 [listing 2 of 2 here],scaled lipid accumulation score,[4],0.779
CC[C@@H]1Cn2c(c3nc(-c4ccccc4)nc-3n(C)c2=O)N1,scaled lipid accumulation score,[3],0.008
c1cnc2cc3c(cc2n1)[C@@H]1CNC[C@H]3C1 [Varenicline tartrate],scaled lipid accumulation score,[3],≤ 0
NC(=O)[C@@H]1CCCN1C(=O)[C@H](Cc1c[nH]cn1)NC(=O)[C@@H]1CCC(=O)N1,scaled lipid accumulation score,[3],≤ 0
CC[C@@H](C(=O)[C@@H](C)[C@@H](O)[C@H](C)CCc1ccc(C)c(O)c1C(=O)O)[C@H]1O[C@](CC)([C@H]2CC[C@](O)(CC)[C@H](C)O2)C[C@@H]1C [Lasalocid sodium],scaled lipid accumulation score,[3],0.665
CC[C@@H](C(=O)[C@@H](C)[C@@H](O)[C@H](C)CCc1ccc(C)c(O)c1C(=O)O)[C@H]1O[C@](CC)([C@H]2CC[C@](O)(CC)[C@H](C)O2)C[C@@H]1C [Lasalocid sodium salt],scaled lipid accumulation score,,0.439
COc1ccc(C2CC(c3c(O)cc(C)oc3=O)=NCCS2)c(OC)c1 (centres undefined),scaled lipid accumulation score,[3],0.164
CCCCC[C@](C)(O)/C=C/[C@H]1[C@H](O)CC(=O)[C@@H]1CCCCCCC(=O)O [15(S)-15-methyl Prostaglandin E1],scaled lipid accumulation score,[1],0.012
Cc1nnc(-c2ccc3occ(-c4ccc([S+](C)[O-])cc4)c3c2)o1 (centres undefined),scaled lipid accumulation score,[3],0.106
NC(=O)Cc1cccc(C(=O)c2ccccc2)c1N [Nepafenac],scaled lipid accumulation score,[2],≤ 0
same,scaled lipid accumulation score,[3],0.098
O=C(O)C1CSCN1 (centres undefined),scaled lipid accumulation score,[3],≤ 0
COc1c(OC)c2occc2c2oc(=O)ccc12 [Pimpinellin],scaled lipid accumulation score,[3],≤ 0
O=C(O)CCC/C=C/C[C@@H]1[C@@H](/C=C/[C@@H](O)COc2cccc(C(F)(F)F)c2)[C@H](O)C[C@@H]1O [5-trans Fluprostenol],scaled lipid accumulation score,[1],0.008
c1ccc(CN(CC2=NCCN2)c2ccccc2)cc1 [Antazoline hydrochloride],scaled lipid accumulation score,,0.544
same,scaled lipid accumulation score,[3],0.11
CC(C)COCC(CN(Cc1ccccc1)c1ccccc1)N1CCCC1 (centres undefined) [Bepridil hydrochloride],scaled lipid accumulation score,,0.677
same,scaled lipid accumulation score,library stock concentration: 5 mM,0.569
same,scaled lipid accumulation score,[3],0.175 and 0.195
c1ccc(CN(CC2=NCCN2)c2ccccc2)cc1 [Antazoline phosphate],scaled lipid accumulation score,[3],0.143
CC(C)COCC(CN(Cc1ccccc1)c1ccccc1)N1CCCC1.Cl (centres undefined),scaled lipid accumulation score,library stock concentration: 12.4 mM,0.96 (active)
c1ccc(CN(CC2=NCCN2)c2ccccc2)cc1 [Antazoline HCl],scaled lipid accumulation score,[2],≤ 0
same,scaled lipid accumulation score,[3],0.363
Nc1cc2c(ncn2CCOCP(=O)(O)O)c(=O)[nH]1 [PMEG hydrate],scaled lipid accumulation score,[3],≤ -0.055
COC1=C2C[C@@H](C)C[C@H](OC)[C@H](O)[C@@H](C)/C=C(\C)[C@H](OC(N)=O)[C@@H](OC)/C=C\C=C(/C)C(=O)NC(=CC1=O)C2=O [Geldanamycin],scaled lipid accumulation score,[2],0.54
same,scaled lipid accumulation score,[7],0.573
same,scaled lipid accumulation score,[3],0.493
C=CCNC1=C2C[C@@H](C)C[C@H](OC)[C@H](O)[C@@H](C)/C=C(\C)[C@H](OC(N)=O)[C@@H](OC)/C=C\C=C(/C)C(=O)NC(=CC1=O)C2=O [17-AAG (Tanespimycin)],scaled lipid accumulation score,[2],0.613
CO[C@H]1/C=C\C=C(/C)C(=O)NC2=CC(=O)C(NCCN(C)C)=C(C[C@@H](C)C[C@H](OC)[C@H](O)[C@@H](C)/C=C(\C)[C@@H]1OC(N)=O)C2=O [17-DMAG (Alvespimycin) HCl],scaled lipid accumulation score,[2],0.404
C=CCNC1=C2C[C@@H](C)C[C@H](OC)[C@H](O)[C@@H](C)C=C(C)[C@H](OC(N)=O)[C@@H](OC)C=CC=C(C)C(=O)NC(=CC1=O)C2=O [17-AAG (Tanespimycin)],scaled lipid accumulation score,[3],0.873 (active)
CO[C@H]1C=CC=C(C)C(=O)NC2=CC(=O)C(NCCN(C)C)=C(C[C@@H](C)C[C@H](OC)[C@H](O)[C@@H](C)C=C(C)[C@@H]1OC(N)=O)C2=O.Cl [17-DMAG (Alvespimycin) HCl],scaled lipid accumulation score,[3],1.24 (active)
